Results filed as inconclusive are left out. Activity calls are given as the source filed them. The calls were made as follows: active = hit-call score of the fitted dose curve at least 0.9, where 1 is the maximum; inconclusive = response in the unintended direction; inactive = score below 0.9.
Test: TOX21_p53_BLA_p5_viability: Viability Assessment in the Tox21 HCT-116 p53 Agonism Beta-lactamase Assay, Phase 5 (AID 2283600)
Text: TOX21_p53_BLA_p5 is a cell-based, single-readout assay that uses HCT116, a human intestinal cell line, […] in a 1536-well plate.TOX21_p53_BLA_p5_viability is an assay readout measuring cellular ATP content and detected with CellTiter-Glo Luciferase-coupled ATP quantitation.TOX21_p53_BLA_p5_viability used a type of viability reporter where loss-of-signal activity can be used to understand changes in the cell viability. Furthermore, this assay endpoint can be referred to as a secondary readout, because this assay has produced multiple assay endpoints where this one serves a viability function. To generalize the intended target to other relatable targets, this assay endpoint is annotated to the cell cycle intended target family, where the subfamily is cytotoxicity.
Thawing Method: Place 14 mL of pre-warmed thaw medium into a 15 mL of conical tub. Remove the vial of cells to be thawed from liquid nitrogen and thaw rapidly by placing at 37C in a water bath with gentle agitation for 1-2 minutes. Decontaminate the vial by wiping with 70% ethanol before opening in a biological safety cabinet. Transfer the vial contents drop-wise into 14 mL of thaw medium in a sterile 15-mL conical tub. Centrifuge cells at 900 rpm for 4 minutes and resuspend in thaw medium. Transfer contents to the T75 tissue culture flask containing Thaw Medium and place flask in a humidified 37C/5% CO2 incubator. Switch to growth medium at first passage.Propagation Method: Aspirate medium, rinse once in DPBS, add 0.25% Trypsin/EDTA and swirl to coat the cell evenly. Add an equal volume of Growth Medium to inactivate Trypsin after 2-3 minutes incubation at 37C. Centrifuge cells at 900 rpm for 4 minutes and resuspend in growth medium. Cell should be passage or fed at least twice a week.Assay Protocol: Harvest cells from culture in growth medium and resuspend in assay medium. 2.2 Dispense 4000 cells/5 uL/well into 1536-well black/clear bottom plates using a Multidrop dispenser. After the cells were incubated at 37C for 5 hours, 23 nL of compounds dissolved in DMSO were transferred to the assay plate by a PinTool resulting in a 217-fold dilution. Incubate the plates for 16 hours at 37C, 5% CO2. Add 1 uL of 6X LiveBLAzer FRET B/G (CCF4-AM) Substrate Mixture to each well using a BioRAPTR dispenser and incubate the plates at room temperature for 2 hours. Measure fluorescence intensity at 460 and 530 nm emission and 405 nm excitation by an Envision detector. Data is expressed as the ratio of 460nm/530nm emissions. Add 4 uL of Cell-titer Glo to each well using BioRAPTR and incubate the plates at room temperature for […]. For cell viability readout that measures cytotoxicity, 4 ul/well of CellTiter-Glo reagent was added into the assay plates using a Flying Reagent Dispenser. After 30 min incubation at room temperature, the luminescence intensity in the plates was measured using a ViewLux plate reader.
For `CC(=O)C=CC1C(C)=CCC(C)C1(C)C` (stereo not given), the outcome was “inactive”. For `O=P(O)(O)Oc1ccccc1`, the outcome was “inactive”. In the case of `c1ccc(-c2ccccn2)nc1`, the outcome is reported as “inactive”. In the case of `NC(=O)NNC(N)=O`, the outcome is reported as “inactive”. With `OC1CCCCCCCCCCC1` the outcome was “inactive”. In the case of `COCc1c(C(C)C)nc(C(C)C)c(/C=C/[C@@H](O)C[C@@H](O)CC(=O)O)c1-c1ccc(F)cc1`, the outcome is reported as “inactive”. In the case of `Cc1ccccc1C`, the outcome is reported as “inactive”. With `Nc1ccc(N=Nc2ccccc2)c(N)n1` the outcome was “inactive”. For `O=C(O)CCCCCCCCCC(=O)O`, the outcome was “inactive”. With `COc1ccc(C(Cl)=C(c2ccc(OC)cc2)c2ccc(OC)cc2)cc1` the outcome was “inactive”. With `CCCOCCOCCOCCO` the outcome was “inactive”. For `O=S(=O)(O)c1ccc2cc(O)c(S(=O)(=O)O)cc2c1`, the outcome was “inactive”. With `CCC(C)C=O` (stereo not given) the outcome was “inactive”. In the case of `CC(=O)OC(C)C`, the outcome is reported as “inactive”. In the case of `CCOC(=O)NNc1nncc2ccccc12`, the outcome is reported as “inactive”. With `O=C(O)c1cc(Cl)cc([N+](=O)[O-])c1Cl` the outcome was “inactive”. For `CCCCCCCCCCCCCCCCCC#N`, the outcome was “inactive”. For `c1ccc(CCCc2ccncc2)cc1`, the outcome was “inactive”. In the case of `C=C[C@](C)(O)CC[C@@H]1[C@@]2(C)CCCC(C)(C)[C@@H]2CC[C@@]1(C)O`, the AC50 is reported as 67.5 µM (active). For `CN(C)c1ccc(N=Nc2ccccc2C(=O)O)cc1`, the AC50 was 75.8 µM (active). For `OCCNCc1ccccc1`, the outcome was “inactive”. For `CCCCCCC(O)CO` (stereo not given), the outcome was “inactive”. With `CC(C)COC(=O)C=Cc1ccccc1` the outcome was “inactive”. For `C=CCOCC(O)CCl` (stereo not given), the outcome was “inactive”. In the case of `COc1cc(NC(=O)CC(C)=O)c(OC)cc1Cl`, the outcome is reported as “inactive”. For `O=C1c2cccc(O)c2C(=O)c2c(O)cc(CO)cc21`, the outcome was “inactive”. In the case of `CCCOC(=O)CCCCC(=O)OCCC`, the outcome is reported as “inactive”. In the case of `CCCCCCCCC(=O)OCC`, the outcome is reported as “inactive”. For `CCc1ccc2c(c1)C(=O)c1ccccc1C2=O`, the outcome was “inactive”. In the case of `CN(C)CCCN(C)C`, the outcome is reported as “inactive”. With `O=c1[nH]nc(-c2ccc([N+](=O)[O-])o2)o1` the outcome was “inactive”. With `CCOCC(=O)O` the outcome was “inactive”. With `O=C(Nc1cccc(C(F)(F)F)c1)c1cc(Br)cc(Br)c1O` the outcome was “inactive”. With `C[C@]12C=CC(=O)C=C1CC[C@@H]1[C@@H]2[C@@H](O)C[C@@]2(C)[C@H]1CC[C@]2(O)C(=O)CO` the outcome was “inactive”. With `C=C1C2CCC(C2)C1(C)C` (stereo not given) the outcome was “inactive”. With `CCCCCCCCCCOC(C)=O` the outcome was “inactive”. In the case of `O=c1n(CCO)c(=O)n(CCO)c(=O)n1CCO`, the outcome is reported as “inactive”. With `Cc1cccc(N)n1` the outcome was “inactive”. With `CC(C)CCCC(C)CC=O` (stereo not given) the outcome was “inactive”. For `O=c1cc[nH]c(=S)[nH]1`, the outcome was “inactive”.

Reference: PubChem BioAssay (EPA / NIEHS)
